Source: PubChem BioAssay (EPA / NIEHS)
Some compounds were tested as several samples or in several runs, with calls that do not always agree. The source made the active and inactive calls. How the source made its calls: active means hit-call score of the fitted dose curve at least 0.9, where 1 is the maximum; inactive means score below 0.9.

Assays:
[1] = ATG_CMV_CIS: Attagene CIS-FACTORIAL HepG2 Assay for human CMV (Internal Marker) (AID 2282928); settings: HepG2 CMV promoter reporter, transcription factor profiling; actives raise or lower the signal;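 further: endpoint acts as a background internal control marker rather than a target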
How it was run: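 CMV internal-marker background readout in transiently transfected HepG2 cells bearing cis-regulated reporter units. Reporter mRNA is measured 24 h after dosing by RT-PCR and capillary electrophoresis, with bidirectional fitting against DMSO.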

[2] = ATG_DR4_LXR_CIS: Attagene CIS-FACTORIAL HepG2 Assay for human Liver X Receptor (LXR), DR4 submotif (AID 2282929); settings: HepG2 Attagene DR4 cis-reporter, mRNA transcription; actives raise or lower the signal
How it was run: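 HepG2, transient MRTU transfection, cis-element (DR4) promoter; 24 h compound exposure; total RNA → oligo(dT) RT → PCR → 6-FAM primer extension → HpaI cut → CE. Gain/loss vs DMSO, bidirectional fit.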

[3] = ATG_AP_1_CIS: Attagene CIS-FACTORIAL HepG2 Assay for human Activator Protein 1 (AP-1) (AID 2282931); settings: HepG2 Attagene cis-factorial AP-1 reporter mRNA; actives raise or lower the signal
How it was run: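 Transient MRTU transfection of HepG2 → 24 h chemical treatment → RNA isolation, RT-PCR, 6-FAM labelling, HpaI digest → capillary electrophoresis. Fit: bidirectional, DMSO negative control.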

[4] = ATG_AP_2_CIS: Attagene CIS-FACTORIAL HepG2 Assay for human Activator Protein 2 (AP-2) (AID 2282932); settings: HepG2 AP-2 cis-reporter, Attagene transcription factor profiling; actives raise or lower the signal
How it was run: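 Bidirectional curve fitting against DMSO was applied to reporter mRNA signals from HepG2 cells 24 h after dosing. Cis-promoter reporter units, transiently transfected, were read by RT-PCR plus capillary electrophoresis.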

[5] = ATG_BRE_CIS: Attagene CIS-FACTORIAL HepG2 Assay for human Bone Morphogenetic Protein (BMP) Response Element (BRE) (AID 2282933); settings: HepG2 BMP response element reporter, Attagene transcription factor profiling; actives raise or lower the signal
How it was run: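 After a 24 h chemical treatment, transiently transfected HepG2 cells were lysed for RNA; reporter transcripts were quantified by fluorescent RT-PCR and capillary electrophoresis, normalised to DMSO.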

[6] = biological target: Retinoic acid receptor alpha (Homo sapiens) (UniProt P10276); experiment: ATG_DR5_RAR_CIS: Attagene CIS-FACTORIAL HepG2 Assay for human Retinoic Acid Receptor Alpha (RARE), DR5 submotif (AID 2282934); settings: HepG2 Attagene cis-factorial RARE DR5 reporter, mRNA; actives raise or lower the signal;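 on AC50: reporter responds to endogenous RAR alpha beta and gamma in HepG2 not RARA alone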
Retinoic acid receptor alpha (Homo sapiens), sequence (P10276 whole entry, looked up): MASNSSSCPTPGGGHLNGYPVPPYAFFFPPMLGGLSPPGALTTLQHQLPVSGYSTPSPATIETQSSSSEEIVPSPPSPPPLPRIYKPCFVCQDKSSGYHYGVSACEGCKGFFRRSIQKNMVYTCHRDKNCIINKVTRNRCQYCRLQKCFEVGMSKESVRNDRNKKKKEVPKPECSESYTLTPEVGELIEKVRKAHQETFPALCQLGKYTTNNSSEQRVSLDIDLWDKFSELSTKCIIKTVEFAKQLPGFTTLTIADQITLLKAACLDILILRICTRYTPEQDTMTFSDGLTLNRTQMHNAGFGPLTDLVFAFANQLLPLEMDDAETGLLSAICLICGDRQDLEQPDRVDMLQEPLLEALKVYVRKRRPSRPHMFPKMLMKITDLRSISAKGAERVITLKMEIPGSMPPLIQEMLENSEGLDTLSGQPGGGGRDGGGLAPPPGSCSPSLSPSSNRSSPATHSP
How it was run: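 HepG2 cells transiently transfected with multiplexed reporter units under cis (DR5 RARE) promoters, so endogenous transcription factor activity is measured. After 24 h compound exposure, reporter mRNA is quantified by RT-PCR with fluorescent labelling and capillary electrophoresis; bidirectional fitting versus DMSO.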

[7] = biological target: Transcription factor E2F1 (Homo sapiens) (UniProt Q01094); experiment: ATG_E2F_CIS: Attagene CIS-FACTORIAL HepG2 Assay for human E2F Transcription Factor 1 (AID 2282935); settings: HepG2 Attagene cis-reporter, E2F reporter RNA transcripts; actives raise or lower the signal
Transcription factor E2F1 (Homo sapiens), sequence (Q01094 whole entry, looked up): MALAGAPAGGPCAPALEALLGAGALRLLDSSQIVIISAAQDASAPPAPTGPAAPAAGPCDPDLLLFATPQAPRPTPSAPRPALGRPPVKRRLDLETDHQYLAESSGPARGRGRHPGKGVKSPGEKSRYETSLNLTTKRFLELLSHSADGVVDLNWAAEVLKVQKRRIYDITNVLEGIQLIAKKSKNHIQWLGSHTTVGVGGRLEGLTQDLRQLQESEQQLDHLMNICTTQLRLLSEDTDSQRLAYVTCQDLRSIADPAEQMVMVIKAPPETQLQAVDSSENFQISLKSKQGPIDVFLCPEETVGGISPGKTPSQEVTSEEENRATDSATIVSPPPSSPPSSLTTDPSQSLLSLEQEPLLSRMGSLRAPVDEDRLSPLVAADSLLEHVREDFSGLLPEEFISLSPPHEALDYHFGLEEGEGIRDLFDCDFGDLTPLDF
How it was run: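 Multiplexed cis-reporter assay: HepG2, transient transfection, 24 h dosing, mRNA quantitation by labeled RT-PCR and CE.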

[8] = ATG_E_Box_CIS: Attagene CIS-FACTORIAL HepG2 Assay for human Enhancer Box (E-box) (AID 2282936); settings: HepG2 E-box cis-reporter transcription, actives raise or lower the signal
How it was run: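 Multiplexed CIS reporter system in transiently transfected HepG2 cells measures native transcription factor activity. Reporter RNA after 24 h exposure is profiled by RT-PCR-capillary electrophoresis.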

[9] = ATG_M_61_CIS: Attagene CIS-FACTORIAL HepG2 Assay for M61 Transcription Factor (Internal Marker) (AID 2282937); settings: HepG2 Attagene CIS-FACTORIAL M61 internal marker reporter; actives raise or lower the signal
How it was run: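 Human liver HepG2, transient MRTU transfection (cis promoter elements), 24 h compound. Total RNA → oligo(dT) RT → PCR → FAM label → HpaI → CE. Internal background marker; bidirectional fitting, DMSO = baseline.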

[10] = biological target: Aryl hydrocarbon receptor (Homo sapiens) (UniProt P35869); experiment: ATG_Ahr_CIS: Attagene CIS-FACTORIAL HepG2 Assay for human Aryl Hydrocarbon Receptor (Ahr) (AID 2282930); settings: HepG2 AhR cis-factorial reporter transcription; actives raise or lower the signal
Aryl hydrocarbon receptor (Homo sapiens), sequence (P35869 whole entry, looked up): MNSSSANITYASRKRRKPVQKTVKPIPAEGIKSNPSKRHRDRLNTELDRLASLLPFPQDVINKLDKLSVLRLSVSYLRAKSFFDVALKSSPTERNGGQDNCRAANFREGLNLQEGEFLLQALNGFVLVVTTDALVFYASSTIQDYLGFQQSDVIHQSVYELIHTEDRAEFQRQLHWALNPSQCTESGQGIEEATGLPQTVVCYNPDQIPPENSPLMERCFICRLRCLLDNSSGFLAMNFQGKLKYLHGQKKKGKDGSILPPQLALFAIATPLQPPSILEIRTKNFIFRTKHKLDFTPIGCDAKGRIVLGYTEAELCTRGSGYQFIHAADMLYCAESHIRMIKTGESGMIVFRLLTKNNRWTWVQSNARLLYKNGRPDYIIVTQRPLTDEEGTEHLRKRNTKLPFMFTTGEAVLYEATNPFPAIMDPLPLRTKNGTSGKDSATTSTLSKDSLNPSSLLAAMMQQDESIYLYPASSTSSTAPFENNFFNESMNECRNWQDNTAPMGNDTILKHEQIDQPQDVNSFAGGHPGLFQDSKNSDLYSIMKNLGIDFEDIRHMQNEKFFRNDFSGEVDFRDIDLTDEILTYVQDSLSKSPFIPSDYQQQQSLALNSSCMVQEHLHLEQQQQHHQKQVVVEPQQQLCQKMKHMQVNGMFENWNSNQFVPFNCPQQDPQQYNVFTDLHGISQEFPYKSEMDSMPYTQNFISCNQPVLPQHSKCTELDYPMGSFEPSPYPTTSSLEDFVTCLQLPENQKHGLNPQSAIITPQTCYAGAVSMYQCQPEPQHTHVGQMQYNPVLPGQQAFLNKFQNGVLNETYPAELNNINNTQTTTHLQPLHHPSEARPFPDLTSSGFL
How it was run: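 HepG2 cells transiently transfected with cis-element-driven multiplexed reporter transcription units; endogenous transcription factor activity measured as reporter mRNA 24 h after dosing. RT-PCR, 6-FAM labelling, HpaI digestion, capillary electrophoresis; bidirectional fitting versus DMSO baseline.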

Measured: AC50

CCCCCCCCCCCCN(C)C
inactive: [3] | [5] | [7] | [9]
active: [1] 33.4 µM | [2] 50.9 µM | [4] 33.4 µM | [6] 57.4 µM | [8] 7.96 µM

C#CCOC(=O)/C=C(C)/C=C/CC(C)CCCC(C)C (stereo not drawn)
inactive: [10] | [4] | [5] | [6] | [7] | [8] | [9]
active: [1] 36.9 µM | [2] 96.1 µM

CCC[N+](CCC)(CCC)CCC
inactive: [1] | [2] | [10] | [4] | [5] | [6] | [7] | [8] | [9]

ClCCN1CCOCC1
inactive: [1] | [2] | [10] | [4] | [5] | [6] | [7] | [8] | [9]

CCOC(=O)CCN(SN(C)C(=O)Oc1cccc2c1OC(C)(C)C2)C(C)C
active: [2] 100 µM | [5] 163 µM
inactive: [1] | [10] | [6] | [7] | [9]

CCCCCCCCBr
inactive: [1] | [2] | [10] | [5] | [6] | [7] | [8] | [9]

O=C1c2ccccc2C(=O)C1C(=O)C(c1ccccc1)c1ccc(Cl)cc1 (stereo not drawn)
inactive: [2] | [4] | [7] | [8]
active: [1] 13.7 µM | [10] 8.72 µM | [5] 5.02 µM | [6] 8.58 µM | [9] 88.4 µM

Cc1ccc(OP(=O)(Oc2ccc(C)cc2C)Oc2ccc(C)cc2C)c(C)c1
active: [2] 11.3 µM | [8] 25.1 µM
inactive: [1] | [10] | [4] | [5] | [6] | [7] | [9]

CC1CC(=O)O1 (stereo not drawn)
inactive: [1] | [2] | [10] | [4] | [5] | [6] | [7] | [8] | [9]

Brc1c(Br)c(Br)c(Oc2c(Br)c(Br)c(Br)c(Br)c2Br)c(Br)c1Br
inactive: [1] | [2] | [10] | [4] | [6] | [7] | [8] | [9]

CCCCN(CCCCO)N=O
inactive: [1] | [2] | [10] | [4] | [6] | [7] | [9]

Oc1cccc(-c2ccccc2)c1
active: [1] 67.7 µM | [5] 73.5 µM
inactive: [2] | [10] | [4] | [6] | [7] | [8] | [9]

CCOP(=O)(OCC)OC(=CCl)c1ccc(Cl)cc1Cl
inactive: [1] | [2] | [10] | [4] | [5] | [6] | [7] | [9]

O=C(O)c1cc(I)cc(I)c1I
inactive: [1] | [2] | [3] | [4] | [5] | [6] | [7] | [8] | [9]

c1ccc2sc(SNC3CCCCC3)nc2c1
active: [3] 52.1 µM | [4] 149 µM
inactive: [1] | [2] | [5] | [6] | [7] | [8] | [9]

CCCCCCCCCCBr
active: [1] 163 µM
inactive: [2] | [3] | [4] | [5] | [6] | [7] | [8] | [9]

ClCCCCl
inactive: [1] | [2] | [10] | [4] | [5] | [6] | [7] | [8] | [9]

Nc1ccc(Br)cc1
active: [10] 25.4 µM
inactive: [1] | [2] | [4] | [5] | [6] | [8] | [9]

Clc1ccc(C(Cl)(Cl)Cl)cn1
active: [10] 5.67 µM
inactive: [1] | [2] | [4] | [5] | [6] | [7] | [9]

O=[N+]([O-])c1ccccc1O
inactive: [1] | [2] | [10] | [3] | [6] | [7] | [8] | [9]
active: [6] 27.3 µM

N#Cc1ccccc1N
active: [10] 33.2 µM
inactive: [1] | [2] | [4] | [5] | [6] | [7] | [8] | [9]

C=C(C)[C@@H]1CC=C(C=O)CC1
active: [3] 100 µM
inactive: [1] | [2] | [4] | [5] | [6] | [7] | [8] | [9]

Nc1nc(N)nc(Cl)n1
inactive: [1] | [2] | [10] | [4] | [5] | [6] | [7] | [8] | [9]

CCOC(=O)Cc1ccccc1
inactive: [1] | [2] | [10] | [3] | [5] | [6] | [8] | [9]

Oc1c(Cl)cc(Cl)cc1Cl
active: [10] 62.3 µM
inactive: [1] | [2] | [4] | [5] | [7] | [8] | [9]

O=C(O)C1(c2ccc3c(c2)OC[C@H](Cc2ccc(-c4ccccc4)cc2)[C@H]3O)CCCC1
active: [1] 6.98 µM
inactive: [2] | [10] | [4] | [5] | [6] | [7] | [8] | [9]

Cc1ccc(CCl)cc1
inactive: [1] | [2] | [10] | [4] | [5] | [6] | [7] | [8] | [9]

FC(F)OCC(F)(F)C(F)(F)F
inactive: [1] | [2] | [10] | [3] | [5] | [6] | [9]

NC(=O)CCl
inactive: [1] | [2] | [10] | [3] | [6] | [7] | [8] | [9]

C[C@@H]1O[C@@H](O[C@H]2C[C@@H](O)[C@]3(CO)[C@H]4[C@H](O)C[C@]5(C)[C@@H](C6=CC(=O)OC6)CC[C@]5(O)[C@@H]4CC[C@]3(O)C2)[C@H](O)[C@H](O)[C@H]1O
active: [2] 0.207 µM | [4] 0.119 µM | [6] 0.155 µM
inactive: [1] | [10] | [5] | [7] | [8] | [9]

O=C(Cc1ccccc1)OCCc1ccccc1
inactive: [1] | [2] | [10] | [4] | [5] | [6] | [7] | [8] | [9]

CC(C)[C@@H](Nc1ccc(C(F)(F)F)cc1Cl)C(=O)OC(C#N)c1cccc(Oc2ccccc2)c1 (stereo partly drawn)
inactive: [1] | [2] | [10] | [4] | [5] | [6] | [7] | [8] | [9]

COC(=O)c1cc(Oc2ccc(Cl)cc2Cl)ccc1[N+](=O)[O-]
inactive: [1] | [2] | [4] | [6] | [7] | [8] | [9]
active: [10] 17 µM | [5] 64.1 µM

CN(C)C(=S)S
active: [1] 26.2 µM | [2] 25.5 µM
inactive: [10] | [4] | [5] | [9]

CCOP(=S)(OCC)Oc1ccc(Cl)cc1Cl
inactive: [2] | [10] | [5] | [6] | [8] | [9]
active: [1] 63 µM

CC(C=O)Cc1ccc2c(c1)OCO2 (stereo not drawn)
inactive: [1] | [2] | [10] | [4] | [5] | [6] | [7] | [8] | [9]

O=C(O)COc1cc(Cl)c(Cl)cc1Cl
inactive: [1] | [2] | [4] | [5] | [6] | [7] | [8] | [9]
